Assay results published in PubChem BioAssay (NCI).
This is part of a sample that, as a whole, favours compounds with a hit. Of some 83,000 tested, about 20% had one in any assay.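 Negative percent growth values reflect cell death: -40 means 40% of the cells present at the start died, and -100 means all died.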 A number with no mark means an inactive call. Active and inactive are the calls of the source. How the source made its calls: active means growth percent below 10; inactive means the rest.

Tested on: CAKI-1 renal
Experiment: NCI-60 one-dose screen, 48 h (100 = growth as untreated, 0 = no growth, -100 = all killed)
Conditions: 10 µM unless noted

SMILES | growth
CCCCCN(CCCCC)CC(O)c1cc(C)c2ccc3cc(C(C)C)ccc3c2c1 (configuration not stated) | 57.7%
CN(Cc1ccccc1)c1nc(Cl)c(C2CC(c3ccccc3)=NN2c2ccccc2)s1 (configuration not stated) | 68.7%
COC(=O)c1ccc(NC(=O)Nc2ccc(C(=O)OC)cc2)cc1 | 124%
C=C1C(=O)O[C@H]2[C@H]1CC/C(COC(=O)NCc1ccc(Cn3c(=O)sn(-c4ccc(C#N)cc4)c3=O)cc1)=C\CC[C@@]1(C)O[C@@H]21 | 58.4%
NS(=O)(=O)c1ccc(-c2cc(-c3nnc(SCC(=O)Nc4ccc(C(=O)/C=C/c5ccc(Cl)cc5)cc4)n3-c3ccccc3)c3ccccc3n2)cc1 | 77.1%
CO[C@H](C(=O)[C@@H](O)[C@@H](C)O)[C@@H]1Cc2cc3cc(O[C@H]4C[C@@H](O[C@H]5C[C@@H](O)[C@H](O)C(C)O5)[C@H](O)C(C)(O)O4)cc(O)c3c(O)c2C(=O)[C@H]1O[C@H]1C[C@@H](O[C@H]2C[C@@H](O[C@H]3C[C@@H](OC)[C@H](O)C(C)O3)[C@@H](O)C(C)O2)[C@H](O)C(C)O1 (some centres not stated) | 68.9%
COc1ccc(/C=C(/C(=O)n2cnnn2)c2cc(OC)c(OC)c(OC)c2)cc1 | 36.1%
COc1cccc(/C=N/NC(=O)c2ccccc2N2CCCC2)c1O | 0.778% (active)
CN1CCN(c2ccc(NC(=O)c3cncnc3Nc3ccc(OCc4cccc(F)c4)c(Cl)c3)cc2)CC1 | 81.5%
C=C1C(=O)O[C@H]2[C@H]1CC/C(CNC(=O)c1c[nH]c3ccc(F)cc13)=C\CC[C@@]1(C)O[C@@H]21 | 16.2%
Cc1ncc(C(=O)Nc2ccc(CN3CCN(C)CC3)c(C(F)(F)F)c2)cc1C#Cc1cnc(N)c2ncccc12 | 7.54% (active)
CCNC(=O)Oc1ccc(/C(=C(/CC)Cc2ccccc2)c2ccc(OCCN3CCCC3)cc2)cc1 | 96.8%
CCOC(=O)c1ccccc1-c1c2ccc(=[N+](C)C)cc-2oc2cc(N(C)C)ccc12 | -26.9% (active)
O=C(Nc1ncc(Cc2ccccc2)s1)c1ccc2c(c1)OCCCO2 | 25.3%
CCCCNc1cc(-c2cn[nH]c2-c2cc(C)cc(OC)c2)nc(-c2cccnc2)n1 | 66.2%
C=C1CC[C@@H]2[C@](C)(COC(C)=O)[C@H](OC(C)=O)CC[C@@]2(C)[C@@H]1CC(Nc1ccc(S(=O)(=O)NC(C)=O)cc1)C1=CCOC1=O (some centres not stated) | 30.3%

SMILES | growth
C/C=C(\C)C(=O)N[C@H]1C(O)C[C@]2(C)C3CC[C@@]4(C)C(CC[C@@H]4C(C)N(C)C)C3CCC2C1O (some centres not stated) | 80.3%
O=C(O)COc1ccc(Cl)c(Cl)c1 | 107%
NS(=O)(=O)c1ccc(C(=O)NN2C(=O)c3c(Br)c(Br)c(Br)c(Br)c3C2=O)cc1 | 88%
CS(=O)(=O)c1ccc(NC(=O)c2ccccc2)nc1 | 106%
FC(F)(F)Oc1cccc(-c2cnc3ccc(-c4ccncc4)nn23)c1 | 7.75% (active)
Cc1ccc2c(-n3nc(C#N)c(C#N)c3N)cc(=O)[nH]c2c1 | 82.6%
CCOC(=O)c1c(C)nc2c(c1N)CC(=O)N2Cc1ccc(OC)cc1 | 76.4%
COc1cccc(CCNc2ncnc3c2ncn3Cc2nnc3c4ccccc4c(Cl)nn23)c1 | 18.3%
C=C1C(=O)O[C@H]2[C@H]1CC/C(COC(=O)c1ccc(C(=O)O)s1)=C\CC[C@@]1(C)O[C@@H]21 | 8.39% (active)
O=S(=O)(Nc1cc(Sc2cccc3cccnc23)c(O)c2ccccc12)c1ccccc1 | 25.9%
CCOC(=O)c1nn(CC(O)c2ccccc2)c(NC(=O)Nc2cccc(F)c2)c1C (configuration not stated) | 101%
Cn1ccc(=O)nc1 | 73.4%
CNCc1cccc2c1OCCOCCOCCNS(=O)(=O)c1ccc(cc1)-c1cnc(N)c(n1)C(=O)N2 | 28.4%
C=C(C)[C@@H]1CC[C@]2(C(=O)N3CCN(C)CC3)CC[C@]3(C)[C@H](CC[C@@H]4[C@@]5(C)CC[C@H](OC(=O)c6ccccc6C(=O)O)C(C)(C)[C@@H]5CC[C@]43C)[C@@H]12 | 83.9%
CCNc1ccc(-c2nc3ccccc3n3cccc23)cc1 | 57%
CSc1nc(C)c([N+](=O)[O-])c(N)n1 | 98.4%
